Bioassay records from PubChem.
FBPA coupling cs – qHTS Assay for Inhibitors of Fructose-1,6-bisphosphate Aldolase from Giardia Lamblia: Coupling assay counterscreen; coupling enzyme system counterscreen, AmpLite Red fluorescence; AID 2472, 2010; activity change, negative = inhibition, % at 58.2 µM, hits read low; actives 0.67% (n = 290,000); in the data active means activity change below about -30%
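Counterscreen of the coupled detection system alone, without aldolase: glyceraldehyde-3-phosphate coupling enzymes plus AmpLite Red readout. Compounds at 57.5 uM final, 10 min RT preincubation, 20 min RT reaction, fluorescence 525/598 nm.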
Tau fibril ThT – qHTS for Inhibitors of Tau Fibril Formation, Thioflavin T Binding; AID 1460, 2008; Microtubule-associated protein tau (Homo sapiens), P10636; Potency, µM (doses to about 57.4 µM), for inactives: at the highest dose activity, negative = inhibition, usual class: inhibitors; actives 2.1% (n = 270,000); recombinant tau K18 P301L, heparin-induced fibrillization, ThT fluorescence; further: potency means the concentration at half of the fitted maximal effect; nearly all actives have a fitted effect of over 55% in size
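Tau K18 P301L fragment (15 uM unlabeled plus 0.24 uM Alexa 594-labeled) in 100 mM sodium acetate pH 7 with compound, fibrillization induced by 20 uM heparin for 6 hr at 37 C. Thioflavin T (30 uM) added, fluorescence read after 1 hr (ex 450, em 510 nm).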
Tau fluor counter – Counterscreen qHTS for Inhibitors of Tau Fibril Formation, Fluorescence Polarization; tau K18 P301L (four-repeat tau fragment) Alexa594 fluorescence, heparin fibrillization; Potency, µM (titrated, usually from 57.7 µM), for the others: top-dose activity change, negative = decrease; actives 0.93% (n = 280,000); AID 1463, 2008; further: potency means the concentration at half of the fitted maximal effect; nearly all actives have a fitted effect of over 55% in size
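Human K18 P301L tau (15 uM unlabeled plus 0.24 uM Alexa 594-labeled, final) in 100 mM sodium acetate pH 7 was mixed with compound and 20 uM heparin and incubated 6 hr at 37 C.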
Tau fibril FP – qHTS for Inhibitors of Tau Fibril Formation, Fluorescence Polarization | actives 0.39% (n = 280,000) | K18 P301L tau heparin fibrillization, Alexa594 FP, 6 h | Potency, µM (series often up to 57.7 µM), inactives show top-dose activity, negative = inhibition, most hits filed as inhibitors | Microtubule-associated protein tau (Homo sapiens), P10636; further: potency means the concentration at half of the fitted maximal effect; nearly all actives have a fitted effect of over 55% in size
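Compound effects on tau fibrillization are measured by Alexa 594 fluorescence polarization (ex 555, em 632 nm). K18 P301L tau is used at 15 uM with 0.24 uM labeled tracer, and 20 uM heparin induces aggregation over 6 hr at 37 C.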
USP1 inh – Inhibitors of USP1/UAF1: Primary Screen | recombinant USP1/UAF1, Ub-Rhodamine cleavage fluorescence | Potency, µM (titrated, usually from 57.1 µM), inactives show at the top dose activity change, negative = inhibition, most hits filed as inhibitors | actives 0.23% (n = 390,000) | AID 743255, 2014; further: potency means the concentration at half of the fitted maximal effect; nearly all actives have a fitted effect of over 60% in size
Target sequence (O94782 whole entry, looked up): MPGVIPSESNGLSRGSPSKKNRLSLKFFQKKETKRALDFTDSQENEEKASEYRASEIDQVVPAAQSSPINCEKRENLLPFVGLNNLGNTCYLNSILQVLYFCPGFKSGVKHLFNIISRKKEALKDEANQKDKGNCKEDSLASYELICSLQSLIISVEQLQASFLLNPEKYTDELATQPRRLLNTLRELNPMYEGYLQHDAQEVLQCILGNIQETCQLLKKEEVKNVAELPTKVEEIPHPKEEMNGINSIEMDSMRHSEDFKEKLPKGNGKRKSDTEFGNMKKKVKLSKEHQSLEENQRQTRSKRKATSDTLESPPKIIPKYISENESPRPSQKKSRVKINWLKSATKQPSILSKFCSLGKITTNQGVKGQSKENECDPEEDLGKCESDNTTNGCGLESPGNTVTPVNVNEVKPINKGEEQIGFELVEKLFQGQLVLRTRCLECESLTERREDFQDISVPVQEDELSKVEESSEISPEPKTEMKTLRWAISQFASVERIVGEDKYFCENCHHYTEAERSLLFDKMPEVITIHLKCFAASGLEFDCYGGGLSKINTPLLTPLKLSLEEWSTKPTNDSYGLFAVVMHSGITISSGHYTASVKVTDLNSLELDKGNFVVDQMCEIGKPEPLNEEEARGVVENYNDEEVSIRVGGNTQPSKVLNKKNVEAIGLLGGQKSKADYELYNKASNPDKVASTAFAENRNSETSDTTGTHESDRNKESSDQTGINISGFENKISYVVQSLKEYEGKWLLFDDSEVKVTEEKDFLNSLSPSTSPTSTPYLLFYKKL
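In this screen, compounds sit with the deubiquitinase complex (1nM) for 15 min at room temperature before Ub-Rho is added at 150nM final. Fluorescence rise is then followed for 6 reads every 60 seconds.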
Starred values were filed as active, the others as inactive; [ ] = dose if it differs, or a comment. Compounds with a hit are over-represented: about 2.3% of the library has one in this group of screens. Unless noted, the call rests on the fitted dose curve; in most records, active means well fitted curve in the direction sought with a large enough effect; inconclusive means small, poorly fitted or top-dose-only effect, or another doubt; inactive means no such curve, though single readings can be large; an effect the other way counts as inactive or inconclusive. On the % scale 0 is the no-effect control and ±100 the full control effect.

Screening Cc1ccccc1NC1=C/C(=N\S(=O)(=O)c2ccc(C(=O)O)cc2)c2ccccc2C1=O returned FBPA coupling cs -44* and USP1 inh 1.3µM*.
`CC(=O)Nc1ccc(-c2csc(N/N=C(/C)c3ccccc3)n2)cc1` gave FBPA coupling cs 1, Tau fluor counter 11µM*[quencher], Tau fibril FP inconclusive and USP1 inh -7%.
Oc1nc(Nc2ccccc2)sc1/C=C1\C=Nc2ccccc21 was read as FBPA coupling cs 0, Tau fibril ThT 3.5µM*, Tau fluor counter 8.9µM*[quencher], Tau fibril FP -14% and USP1 inh -16%.
`CCN1/C(=C/c2ccc3cc(C)ccc3[n+]2CC)Sc2cc(C)c(C)cc21` gave FBPA coupling cs 1, Tau fibril ThT 7.1µM*, Tau fluor counter inconclusive, Tau fibril FP inconclusive and USP1 inh inconclusive.
For O=C1CC(c2nnc(Cc3cccc(Cl)c3)o2)CN1c1ccccc1 (stereo not drawn) the results were Tau fibril ThT -7%, Tau fluor counter -13%, Tau fibril FP -16% and USP1 inh -11%.
`CCN1CCN(c2cc(N3CCc4ccccc4C3)c(F)cc2[N+](=O)[O-])CC1` gave FBPA coupling cs -3, Tau fibril ThT 14µM*, Tau fluor counter -22%, Tau fibril FP 6% and USP1 inh -11%.
`Cc1oc2c(c1C(=O)c1ccc(Cl)cc1)C(=O)C(=O)c1ccccc1-2` gave FBPA coupling cs -79*, Tau fibril ThT 2.2µM*, Tau fluor counter -28%, Tau fibril FP inconclusive and USP1 inh inconclusive.
For CN(C)N1C(N)=C(C#N)C(c2cccs2)C2=C1CCCC2=O (stereo not drawn) the results were FBPA coupling cs -19, Tau fibril ThT -16%, Tau fluor counter -10%, Tau fibril FP 1% and USP1 inh -5%.
Screening COc1ccc(-c2noc(CC(=O)Nc3ccc(F)cc3F)n2)cc1 returned Tau fibril ThT -1%, Tau fluor counter -3%, Tau fibril FP -1% and USP1 inh -11%.
Screening CCNCc1ccccc1OCc1ccccc1 returned FBPA coupling cs 5, Tau fibril ThT 4%, Tau fluor counter 3%, Tau fibril FP 3% and USP1 inh -16%.
Cc1ccc(C2C(C#N)=C(N)SC(N)=C2C#N)o1 was read as FBPA coupling cs -25, Tau fibril ThT 14µM*, Tau fluor counter inconclusive and Tau fibril FP 18µM*.
`COc1ccc(/C=C2\CC/C(=C\c3ccc(OC)c(OC)c3)C2=O)cc1OC` gave FBPA coupling cs -5, Tau fibril ThT inconclusive, Tau fluor counter -11%, Tau fibril FP 11% and USP1 inh -2%.
Cc1ccc(S(=O)(=O)c2nc(NCCN(C)C)sc2Cl)cc1 was read as FBPA coupling cs 1, Tau fibril ThT -4%, Tau fluor counter -14%, Tau fibril FP -7% and USP1 inh -18%.
COC(=O)NC(c1cccc(C)c1)[C@]1(C(C)=O)CCCC1=O (stereo partly drawn) was read as FBPA coupling cs -2, Tau fibril ThT -12%[11.5 µM], Tau fluor counter -8%[11.6 µM] and Tau fibril FP 0%[11.6 µM].
Screening CC(C)C[C@H](NC(=O)[C@@H]1CCC(=O)N1)C(=O)N[C@@H](Cc1ccc(O)cc1)C(=O)N[C@@H](CCC(=O)O)C(=O)N[C@@H](CC(N)=O)C(=O)N[C@@H](CCCCN)C(=O)N1CCC[C@H]1C(=O)N[C@@H](CCCN=C(N)N)C(=O)N[C@@H](CCCN=C(N)N)C(=O)N1CCC[C@H]1C(=O)N[C@@H](Cc1ccc(O)cc1)C(=O)O returned FBPA coupling cs 0.
`CCCN(CCC)CCCNC(=O)Cn1ncc2c3ccccc3n(Cc3ccccc3F)c2c1=O` gave Tau fibril ThT -4%, Tau fluor counter -14%, Tau fibril FP 4% and USP1 inh -25%.
For Cc1ccc2c(c1)C1C=CCC1C(C(=O)O)N2 (stereo not drawn) the results were FBPA coupling cs -3, Tau fibril ThT 14µM*, Tau fluor counter inconclusive and Tau fibril FP inconclusive.
Screening CC1=CC(C)(C)NC(=S)N1c1cccc2cc(S(=O)(=O)O)ccc12 returned FBPA coupling cs -10, Tau fibril ThT 32µM*, Tau fluor counter -29%, Tau fibril FP inconclusive and USP1 inh inconclusive.
COc1cc(C=C2C(=O)c3ccccc3C2=O)cc(OC)c1 was read as FBPA coupling cs 1, Tau fluor counter inconclusive, Tau fibril FP 6% and USP1 inh -12%.
`COc1ccc(NC(=O)NC23CC4(C)CC(C)(CC(C)(C4)C2)C3)cc1OC` gave FBPA coupling cs 3, Tau fibril ThT inconclusive, Tau fluor counter 13µM*[quencher], Tau fibril FP 4% and USP1 inh -12%.
For CCOc1ccc(-c2nc(Cn3c(=O)cc(-c4ccccc4)c4c(C)nn(C)c43)c(C)o2)cc1 the results were Tau fibril ThT -8%, Tau fluor counter -4%, Tau fibril FP 0% and USP1 inh -21%.
For CCC(C)n1c(NC(=O)c2ccccc2)c(C#N)c2nc3ccccc3nc21 (stereo not drawn) the results were FBPA coupling cs -49*, Tau fibril ThT inconclusive, Tau fluor counter -15%, Tau fibril FP 8% and USP1 inh inconclusive.
Screening Cc1ccc(N2NC(=O)/C(=C/c3ccc(-c4ccc(Cl)c(C(=O)O)c4)o3)C2=O)cc1C returned FBPA coupling cs 1, Tau fibril ThT inconclusive, Tau fluor counter -22%, Tau fibril FP -5% and USP1 inh -23%.
CCOc1ccc(CCNC(=O)c2cccc(-n3c(C)nc4cccnc43)c2)cc1 was read as Tau fibril ThT 1%, Tau fluor counter 0%, Tau fibril FP 2% and USP1 inh -31%.
C=CCc1cccc(C=Nc2ccc(Br)cc2)c1O was read as FBPA coupling cs 3, Tau fibril ThT -4%, Tau fluor counter -5%, Tau fibril FP -4% and USP1 inh -18%.
For Cc1ccc(C(=O)NC2(O)C(=O)c3ccccc3C2=O)cc1C the results were FBPA coupling cs -19, Tau fluor counter -11%, Tau fibril FP 4µM* and USP1 inh inconclusive.
For N#C/C(=C1/C(=O)Nc2ccc(Br)cc21)c1ccccn1 the results were FBPA coupling cs -1, Tau fibril ThT 28µM*, Tau fluor counter -21%, Tau fibril FP inconclusive and USP1 inh -9%.
`CC(=O)OC[C@@H]1O[C@@H](O/N=C2/C[C@@H](O)[C@@H](O)[C@@H]3[C@@H]4C(=O)N(C[C@@H]5CCCO5)C(=O)[C@H]4CC[C@@H]23)[C@H](OC(C)=O)[C@H](OC(C)=O)[C@@H]1OC(C)=O` gave FBPA coupling cs 0, Tau fibril ThT -7%[11.5 µM], Tau fluor counter -8%[11.6 µM] and Tau fibril FP -2%[11.6 µM].
For O=C(O)CCCN1C(=O)/C(=C/c2cn(-c3ccccc3)nc2-c2cccs2)SC1=S the results were FBPA coupling cs 8, Tau fibril ThT 16µM*, Tau fluor counter -4%, Tau fibril FP inconclusive and USP1 inh inconclusive.
